{"source": "PubChem BioAssay AID425", "about": "(Sanford-Burnham Center for Chemical Genomics, 2006)", "note": "“And” between values parts separate entries of the source, which are not always exact repeats. Equal entries are not always repeated. Screen size: about 110,000 compounds; about 190 (0.17%) were called active. This is one part of a sample in which actives are shown more often than they occur. Entries with a potency or affinity are not part of this list. Unmarked numbers belong to inactive results. Cut-off read from the data, not from the text of the source: active = inhibition above about 50%; inactive = the rest.", "data": [{"molecular_target": "Dual specificity protein phosphatase 6 (Rattus norvegicus) (UniProt Q64346)", "sequence (Q64346 whole entry, looked up)": "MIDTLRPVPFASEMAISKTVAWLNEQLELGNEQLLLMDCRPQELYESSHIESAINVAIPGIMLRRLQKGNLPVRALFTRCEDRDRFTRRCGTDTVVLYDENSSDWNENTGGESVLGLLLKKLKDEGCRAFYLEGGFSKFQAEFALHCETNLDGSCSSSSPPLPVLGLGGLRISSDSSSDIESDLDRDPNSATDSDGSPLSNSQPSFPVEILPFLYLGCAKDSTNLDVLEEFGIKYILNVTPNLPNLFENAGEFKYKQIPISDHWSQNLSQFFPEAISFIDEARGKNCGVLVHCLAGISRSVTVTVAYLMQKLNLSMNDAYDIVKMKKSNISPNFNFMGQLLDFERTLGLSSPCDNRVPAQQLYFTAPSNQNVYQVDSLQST", "assay": "MKP-3 phosphatase inhibitors, primary screen, biochemical, rat enzyme, in vitro (AID 425);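 note: plate controls were vehicle for no effect and reference inhibitor for full effect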", "settings": "recombinant MKP-3 phosphatase activity, fluorescence; at 20 µM; stronger effect = higher value", "values": [{"smiles": "Cc1ccc(NC(=O)COc2ccc(Br)cc2)c(C)c1", "inhibition": "2.7%"}, {"smiles": "CC1CCN(C(=O)CSc2nc3c(cnn3-c3ccccc3)c(=O)[nH]2)CC1", "inhibition": "-9.5%"}, {"smiles": "COc1ccccc1/C=C1\\SC(=S)N(NC(=O)Cc2ccccc2)C1=O", "inhibition": "2.2%"}, {"smiles": "O=C(O)c1cccc2c1NC(c1cccc(Cl)c1Cl)C1CC=CC21", "note": "(centres undefined)", "inhibition": "27.8%"}, {"smiles": "O=C1NC(=O)N(c2ccccc2F)C(=O)/C1=C/c1ccc(I)o1", "inhibition": "12.9%"}, {"smiles": "COc1ccc(S(=O)(=O)Nc2ccc(C)c(Cl)c2)cc1OC", "inhibition": "3.1%"}, {"smiles": "COc1ccc(Cl)cc1C(=O)Nc1ccc(N(C)C)cc1", "inhibition": "0.6%"}, {"smiles": "COc1ccc(OC)c(/C=c2\\sc3nc(-c4cccs4)nn3c2=O)c1", "inhibition": "0.4%"}, {"smiles": "O=C1C=C/C(=N\\S(=O)(=O)c2ccc(Cl)c([N+](=O)[O-])c2)c2ccccc21", "inhibition": "57.6% (active)"}, {"smiles": "Cc1c(C#N)c2nc3ccccc3n2c(=O)/c1=C\\c1c(O)n(-c2ccc(Br)cc2)[nH]c1=O", "inhibition": "2.8%"}, {"smiles": "CC(=O)N(C)c1ccc(NC(=S)Nc2ccccc2)cc1", "inhibition": "2.9%"}, {"smiles": "COc1ccccc1C=C1C(=O)NC(=S)N(c2ccccc2F)C1=O", "inhibition": "3%"}, {"smiles": "Cc1ccc(C)n1-c1cc(C(=O)O)ccc1O", "inhibition": "32.6%"}, {"smiles": "Cc1ccc(N=C2NC(=O)/C(=C/c3ccc(O)c([N+](=O)[O-])c3)S2)cc1Cl", "inhibition": "82.6% (active)"}, {"smiles": "Cc1c(NS(=O)(=O)c2ccc3c(c2)CCN3C(=O)C2CC2)c(=O)n(-c2ccccc2)n1C", "inhibition": "-3.7%"}, {"smiles": "CCn1cc(C(=O)NC2CCCCCC2)c(=O)c2cc(S(=O)(=O)N3CCCCC3)ccc21", "inhibition": "3.2%"}, {"smiles": "O=C(Nc1cccc(-c2nc3ccccc3[nH]2)c1)c1ccco1", "inhibition": "3.5%"}, {"smiles": "COC(CNS(=O)(=O)c1ccc(Cl)cc1)c1ccccc1", "note": "(centres undefined)", "inhibition": "-0.6%"}, {"smiles": "Cc1cc(F)ccc1S(=O)(=O)Nc1c(C)n(C)n(-c2ccccc2)c1=O", "inhibition": "6.3%"}, {"smiles": "Cc1ccc(C)n1-c1ccc(C(=O)O)c(O)c1", "inhibition": "101% (active)"}, {"smiles": "COC(=O)c1sc(=S)n(-c2cc(F)ccc2F)c1N", "inhibition": "10.2%"}, {"smiles": "Cc1ccc(-c2nc(-c3cc4cc([N+](=O)[O-])c(O)cc4oc3=O)cs2)cc1", "inhibition": "-1.3%"}, {"smiles": "Brc1cccc(CN2CCN(C3CCN(Cc4ccccc4)CC3)CC2)c1", "inhibition": "3.4%"}, {"smiles": "COc1ccc(NC(=O)C2CCC(C)(C(=O)O)C2(C)C)cc1", "note": "(centres undefined)", "inhibition": "-6.7%"}, {"smiles": "O=C(O)c1ccc(NC2=C(N3CCCCC3)C(=O)c3ccccc3C2=O)cc1", "inhibition": "1.7%"}, {"smiles": "CC(C)N(Cc1nc(-c2ccccc2)no1)C(=O)Cc1ccccc1", "inhibition": "-1.5%"}, {"smiles": "Cc1ccc2oc(-c3cccc(NC(=O)COc4ccccc4[N+](=O)[O-])c3C)nc2c1", "inhibition": "0.7%"}, {"smiles": "COC(=O)c1ccccc1NC(=O)c1ccccc1C", "inhibition": "0.2%"}, {"smiles": "CCOC(=O)CNC(=S)Nc1ccc(F)cc1", "inhibition": "1.8%"}, {"smiles": "O=C(O)c1cccc2c1NC(c1ccccc1Br)C1CC=CC21", "note": "(centres undefined)", "inhibition": "15.1%"}, {"smiles": "O=C(O)c1ccc(N=Cc2ccc([N+](=O)[O-])s2)cc1", "inhibition": "83.1% (active)"}, {"smiles": "O=C1C=C(C(c2ccccc2)c2ccccc2)C(=O)c2ccccc21", "inhibition": "6.7%"}, {"smiles": "O=C1NN(c2ccccc2)C(=O)/C1=C/c1ccc(-c2ccc(F)cc2)o1", "inhibition": "-3.3%"}, {"smiles": "CCNC(=S)Nc1ccccc1Cl", "inhibition": "-1.1%"}, {"smiles": "Cc1cc(N2C(=O)NC(=O)/C(=C\\c3ccco3)C2=O)ccc1Br", "inhibition": "42.1%"}, {"smiles": "CN(C)c1ccc(NC(=S)Nc2ccccc2)cc1", "inhibition": "0.8%"}, {"smiles": "O=C1/C(=C\\c2ccco2)CC2CC1C/C(=C/c1ccco1)C2=O", "inhibition": "55.6% (active)"}, {"smiles": "O=c1/c(=C\\c2ccc(-c3cccc(Br)c3)o2)sc2nc3ccccc3n12", "inhibition": "1.3%"}, {"smiles": "COc1ccc(OC)c(CN2C(=O)c3ccccc3C2C(=O)NCc2cccnc2)c1", "note": "(centres undefined)", "inhibition": "-10.2%"}, {"smiles": "O=S(=O)(NCCOCCNS(=O)(=O)c1ccccc1)c1ccccc1", "inhibition": "-1.6%"}, {"smiles": "CN1C(=O)NC(=O)/C(=C/c2ccc(-c3ccc(Cl)cc3)o2)C1=O", "inhibition": "39.8%"}, {"smiles": "O=C(O)c1cccc(N2C(=O)c3ccc4c5c(ccc(c35)C2=O)CC4)c1", "inhibition": "71.8% (active)"}, {"smiles": "COC(=O)c1ccc(-c2ccc(/C=N\\Nc3ccc([N+](=O)[O-])cn3)o2)cc1", "inhibition": "5.2%"}, {"smiles": "CC(=O)Nc1ccc(S(=O)(=O)/N=C2/NC(=O)CS2)cc1", "inhibition": "-0.8%"}, {"smiles": "O=C(Nc1ccc(Cl)c(-c2nc3ccccc3[nH]2)c1)c1cc2ccccc2o1", "inhibition": "5%"}, {"smiles": "Cc1ccc(C(=O)O)cc1N1C(=O)c2ccccc2C1=O", "inhibition": "-1.1%"}, {"smiles": "O=C(c1ncc[nH]1)c1ccccc1C(=O)N1CCOCC1", "inhibition": "1.3%"}, {"smiles": "O=C(Nc1ncc(Cc2ccc(Cl)c(Cl)c2)s1)c1ccccc1Cl", "inhibition": "3.9%"}, {"smiles": "O=C1NC(=S)N/C1=C/c1cc2c(cc1[N+](=O)[O-])OCO2", "inhibition": "64.9% (active)"}, {"smiles": "CCn1cc(C(=O)NC2CCCC2)c(=O)c2cc(S(=O)(=O)N3CCOCC3)ccc21", "inhibition": "3.9%"}, {"smiles": "O=C(O)c1ccccc1-c1ccccc1/C=N/O", "inhibition": "-1.8%"}, {"smiles": "CC(=O)O[C@@]12CO[C@@H]1C[C@H](O)[C@@]1(C)C(=O)[C@H](O)C3=C(C)[C@@H](OC(=O)[C@H](O)[C@@H](NC(=O)OC(C)(C)C)c4ccccc4)C[C@](O)([C@@H](OC(=O)c4ccccc4)[C@H]21)C3(C)C", "inhibition": "-0.3%"}, {"smiles": "COC(=O)N(C)c1nc2ccccc2s1", "inhibition": "-5%"}, {"smiles": "Cc1ccc(N2C(=O)NC(=O)/C(=C\\c3ccc(I)o3)C2=O)cc1", "inhibition": "5.4%"}, {"smiles": "Cc1cc(C)cc(N2C(=O)NC(=O)/C(=C\\c3ccc([N+](=O)[O-])o3)C2=O)c1", "inhibition": "25.1%"}, {"smiles": "COc1ccc([N+](=O)[O-])cc1NC(=O)c1ccc(N(C)C)cc1", "inhibition": "1.4%"}, {"smiles": "CCOc1cc(C(=O)Nc2ccc(OCc3ccccc3)cc2)cc(OCC)c1OCC", "inhibition": "7%"}, {"smiles": "Cn1cnnc1Sc1nc2c(c(=O)n(C)c(=O)n2C)n1C", "inhibition": "-3.7%"}, {"smiles": "COc1ccc(CNS(=O)(=O)c2ccc([N+](=O)[O-])cc2)cc1", "inhibition": "-4%"}, {"smiles": "O=C(O)c1ccc(-n2c(=O)c3ccccc3c3ccccc3c2=O)cc1", "inhibition": "1.5%"}, {"smiles": "CCc1ccc(OCC(=O)NCCN(C)C)c(Br)c1", "inhibition": "-12%"}, {"smiles": "O=C(NCCCn1ccnc1)c1cnn2c(C(F)(F)F)cc(-c3ccc(Br)cc3)nc12", "inhibition": "2.4%"}, {"smiles": "CCN1C(=O)N(COC(C)=O)C2C1N(COC(C)=O)C(=O)N2CC", "note": "(centres undefined)", "inhibition": "3.5%"}, {"smiles": "O=C(O)c1cc(S(=O)(=O)O)ccc1O", "inhibition": "-4.1%"}, {"smiles": "CCOC(=O)C1=C(O)CCn2c1nc1ccccc12", "inhibition": "-0.7% and -13.2%"}, {"smiles": "CCOC(=O)C1(C)C=C(Nc2ccc(S(=O)(=O)Nc3nccs3)cc2)C(=O)N1c1ccccc1", "note": "(centres undefined)", "inhibition": "2.7%"}, {"smiles": "O=C(Cn1c(NCCCO)nc2ccccc21)c1ccco1", "inhibition": "-11.1%"}, {"smiles": "Cc1ccc(C)c(Nc2nc3c(s2)CCCC3)c1", "inhibition": "-4%"}, {"smiles": "Cc1ccc2nc(-c3cccc(NC(=O)c4ccco4)c3)[nH]c2c1", "inhibition": "0.4%"}, {"smiles": "Cc1cccc(N2CCN(C(=O)c3ccc(Cl)c(Cl)c3)CC2)c1C", "inhibition": "3.8%"}, {"smiles": "COc1cccc(N2C(=O)C(=Cc3ccc(OC)cc3OC)C(=O)NC2=S)c1", "inhibition": "2.6%"}, {"smiles": "C=CCn1c(SCC(=O)NCc2cccs2)nnc1C1CCCCC1", "inhibition": "-0.2%"}, {"smiles": "COc1cccc(-c2cc(C(=O)NC(C)c3ccccc3)c3ccccc3n2)c1", "note": "(centres undefined)", "inhibition": "2.7%"}, {"smiles": "CC(C)[C@H](NC(=O)Nc1ccc2c(c1)OCCO2)C(=O)O", "inhibition": "-0.5%"}, {"smiles": "O=C1CC(Nc2ccccc2)C(=O)N1Cc1ccccc1", "note": "(centres undefined)", "inhibition": "1.4%"}, {"smiles": "Cc1ccc(S(=O)(=O)NCC(=O)N(CCc2ccccc2)CC(=O)NCc2ccco2)cc1", "inhibition": "-4.7%"}, {"smiles": "CCCC(=O)OCC(=O)Nc1cc(C(C)(C)C)nn1-c1ccccc1", "inhibition": "-0.4%"}, {"smiles": "O=C1/C(=C/c2ccccc2[N+](=O)[O-])SC(=S)N1Cc1ccco1", "inhibition": "84.3% (active)"}, {"smiles": "CC(NC(=O)C(=O)NCC1CCNCC1)c1ccccc1", "note": "(centres undefined)", "inhibition": "2.1%"}, {"smiles": "O=c1[nH]c(=S)n(-c2cccc(Cl)c2)c(O)c1/C=C1/C=CC=N1", "inhibition": "9%"}, {"smiles": "Cc1ccc2[nH]c(C)c(CC(=O)N/N=C/c3cccnc3)c2c1", "inhibition": "-2%"}, {"smiles": "O=C(O)c1ccccc1NCN1C(=O)C2CC=C(Cl)CC2C1=O", "note": "(centres undefined)", "inhibition": "5.2%"}, {"smiles": "COc1ccc(Br)c(C=Nc2cccc3nsnc23)c1O", "inhibition": "14.8%"}, {"smiles": "O=C(O)c1cc(-c2ccc(/C=C3/Sc4ccccc4C3=O)o2)ccc1O", "inhibition": "84.4% (active)"}, {"smiles": "O=C(O)CCCCCN1C(=O)/C(=C2/C(=O)N(CC(=O)O)c3ccccc32)SC1=S", "inhibition": "1%"}, {"smiles": "CC(=O)Nc1ccc2c(c1)C1C=CCC1C(C(=O)O)N2", "note": "(centres undefined)", "inhibition": "3%"}, {"smiles": "O=C(c1cc2ccccc2oc1=O)N1CCCN(C(=O)c2cc3ccccc3oc2=O)CC1", "inhibition": "3.4%"}, {"smiles": "COc1cc(C(=O)O)c(-n2c(C)ccc2C)cc1OC", "inhibition": "5%"}, {"smiles": "CC(=O)c1ccc(NC(=O)c2ccc3c(c2)OCCO3)cc1", "inhibition": "-4.6%"}, {"smiles": "O=C1NC(=S)N/C1=C/c1cc2c(cc1Cl)OCO2", "inhibition": "0.8%"}, {"smiles": "Oc1c(Br)cc(Br)cc1/C=N/c1ncn[nH]1", "inhibition": "5.8%"}, {"smiles": "O=[N+]([O-])c1cccc(S(=O)(=O)Nc2ccccc2-c2ccccc2)c1", "inhibition": "-0.7%"}, {"smiles": "CCOc1ccc(NC(=O)c2cccc(F)c2)cc1", "inhibition": "4.1%"}, {"smiles": "O=C(Nc1ccc(-c2nc3ccccc3[nH]2)cc1)c1ccc(Cl)cc1", "inhibition": "5.4%"}]}]}
